High-throughput results from PubChem BioAssay.
ELG1 repair inh – inhibitors of ELG1-dependent DNA repair in HEK293T cells | HEK293T ELG1-luciferase reporter, luminescence, 16 h; DNA damage induced by 5-fluorouridine | Potency, µM (highest dose often 46.1 µM), without a hit: at the highest dose activity change, negative = inhibition, hits mostly inhibitors | hit rate 2.3% among 330,000; also: potency is read from the fitted curve at half-maximal effect; nearly all actives have a fitted effect of over 55% in size
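Cells (2,000 per well) received 5-fluorouridine plus test compound or DMSO and were incubated 16 hr at 37 °C, 5% CO2. Luciferase activity was read by luminescence 30 min after ONE-Glo addition; signal suppression marked inhibition of damage-induced ELG1 function.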
VP16 counter – counter-screen for ROR gamma inhibitors: Gal4-VP16 reporter | Drosophila S2 Gal4-VP16 UAS-luciferase, luminescence, 20 h | Potency, µM (highest dose often 53.6 µM), inactives show at the highest dose activity, negative = inhibition, actives largely listed as inhibitors | hit rate 3.5% among 310,000 | AID 2546;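 also: Gal4-VP16 expression switched on by copper sulfate through the metallothionein promoter; potency is read from the fitted curve at half-maximal effect; nearly all actives have a fitted effect of over 50% in size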
TSHR antag – blocks TSH signaling through the human TSH receptor; activity change, negative = inhibition, % at 11.5 µM; hit rate 0.2% among 330,000; AID 504810; TSHR-expressing cells, TSH-stimulated cAMP HTRF, 2 h; active compounds read low; P16473;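 active = activity change below a set negative limit, meaning inhibition stronger than a set level, cut at about -70% in these data; inconclusive = activity change between two set negative limits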
Target sequence (P16473 whole entry, looked up): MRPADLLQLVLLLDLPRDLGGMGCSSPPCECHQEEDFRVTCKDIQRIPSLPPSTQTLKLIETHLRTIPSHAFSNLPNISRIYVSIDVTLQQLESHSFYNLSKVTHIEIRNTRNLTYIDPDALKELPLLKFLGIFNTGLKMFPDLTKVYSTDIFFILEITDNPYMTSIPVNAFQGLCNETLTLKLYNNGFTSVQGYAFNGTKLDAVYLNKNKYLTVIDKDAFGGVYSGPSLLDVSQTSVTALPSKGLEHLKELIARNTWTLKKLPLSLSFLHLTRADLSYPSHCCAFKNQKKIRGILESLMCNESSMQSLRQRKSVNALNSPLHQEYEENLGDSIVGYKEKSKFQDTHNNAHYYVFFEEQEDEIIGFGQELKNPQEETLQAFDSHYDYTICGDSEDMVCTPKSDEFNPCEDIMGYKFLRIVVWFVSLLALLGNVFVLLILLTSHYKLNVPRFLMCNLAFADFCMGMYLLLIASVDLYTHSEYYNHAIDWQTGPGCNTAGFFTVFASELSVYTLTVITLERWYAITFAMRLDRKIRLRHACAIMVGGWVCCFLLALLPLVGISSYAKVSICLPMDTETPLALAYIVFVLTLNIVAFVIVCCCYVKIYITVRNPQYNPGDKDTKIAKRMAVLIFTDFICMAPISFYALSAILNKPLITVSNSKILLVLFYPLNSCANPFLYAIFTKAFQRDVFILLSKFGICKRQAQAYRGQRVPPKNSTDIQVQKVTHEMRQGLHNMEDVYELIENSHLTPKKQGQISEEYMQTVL
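Cell-based HTRF cAMP assay; TSHR cells + compound, TSH EC80 (4nM final), 2 h, 37 deg C. Lysis with anti-cAMP cryptate and cAMP-d2, 30 min RT, read 665/620 nm.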
B2AR arrestin – recruits beta-arrestin to the human beta2-adrenergic receptor; P07550; beta-arrestin recruitment to beta2AR, cell-based reporter; Potency, µM (highest dose often 46.1 µM), for the others: at the highest dose activation, actives largely listed as activators; hit rate 0.02% among 330,000;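 also: potency is read from the fitted curve at half-maximal effect; 0% = DMSO controls and full agonism = EC100 isoproterenol or metaproterenol; nearly all actives have a fitted effect of over 65% in size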
RORgamma inh – blocks mouse ROR gamma transcriptional activity; hit rate 5.4% among 310,000; P51450; Drosophila S2 Gal4-RORgamma UAS-luciferase reporter, 20 h; Potency, µM (top dose mostly 53.6 µM), inactives show at the highest dose activity change, negative = inhibition, actives largely listed as inhibitors; also: potency is read from the fitted curve at half-maximal effect; nearly all actives have a fitted effect of over 60% in size
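Stable Schneider cell line, Gal4 DNA-binding domain fused to ROR gamma, UAS-luciferase. Cmpd 1 hr RT → CuSO4 700 uM final → 20 hr RT → luciferase reagent 10 min → luminescence.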
* hit, by the source's call; ? = inconclusive; . = not tested or not shown; ! = not confirmed by another sample; [ ] = dose if it differs, or a comment. In the library only some 7.5% were active in any assay of this set; here they are far more common. Unless noted, calls follow the shape of the dose curve; as a rule, active = well fitted curve in the direction sought with a large enough effect; inconclusive = small, poorly fitted or top-dose-only effect, or another doubt; inactive = no such curve, though single readings can be large; an effect the other way counts as inactive or inconclusive. Unless noted, % is scaled to controls: 0 for no effect and ±100 for the full control effect.

SMILES	ELG1 repair inh	VP16 counter	TSHR antag	B2AR arrestin	RORgamma inh
Cc1ccc(OC(C)C(=O)Nc2cc(C)on2)cc1 (centres undefined)	5%	-9%	-13	-1%	-21%
CNS(=O)(=O)c1ccc(NC(=O)c2cnn3c(C(F)F)cc(-c4ccccc4)nc23)cc1	?	-1%	-9	0%	-7%
S=c1[nH]nc(-c2ccccc2)n1/N=C/C=C/c1ccco1	9%	3.2µM*	-16	0%	2.8µM*
Cc1cc2cc(CCNC(=O)c3ccc(S(=O)(=O)N4CCCC4)cc3)c(=O)[nH]c2cc1C	?	-9%	-77*	-1%	6%
Cc1ccc(S(=O)(=O)CC2CSc3nc4ccccc4n32)cc1 (centres undefined)	-9%	1.1µM*	-36	0%	?
CC(NC(=O)C12CC3CC(CC(C3)C1)C2)C(=O)N/N=C/C1=C(N2CCOCC2)C(=C\c2cccc([N+](=O)[O-])c2)/CC1 (centres undefined)	6.5µM*	5%	-2	-1%	-13%
Cc1ccc(-c2nnc(-c3ccccc3Br)o2)cc1	?	?	-17	0%	13µM*
Cc1cccc(/C=N/Nc2ccc3ccccc3n2)c1	?	6.3µM*	-1	0%	2.8µM*
CC1c2cc3c(cc2CCN1CC(=O)Nc1ccccc1)OCCCO3 (centres undefined)	?	-4%	0	0%	-30%
O=C(Nc1ccccc1)N1CC[C@@]2(CCCN(C(=O)c3cc(C(F)(F)F)cc(C(F)(F)F)c3)C2)C1	.	-24%	.	.	28%
CCOC(=O)c1c(C)[nH]c(C(=O)Cn2c(=O)c3c(ncn3CC)n(Cc3ccccc3)c2=O)c1C	21µM*	-17%	-11	-1%	-11%
Cc1cc(C)cc(NC(=O)C2CCN(S(=O)(=O)c3ccc4[nH]c(=O)ccc4c3)CC2)c1	-12%	1%	-1	0%	16%
CCN(CC)c1ccc(/C=N/N(c2ccccc2)c2ccccc2)c(O)c1	-12%	?	-3	0%	?
Cc1ccc(-c2noc(COC(=O)c3ccco3)n2)cc1	?	.	5	0%	.
COc1ccc(NC(=O)C(C)N2c3cccc4cccc(c34)S2(=O)=O)cc1OC (centres undefined)	7.3µM*	?	-25	-1%	?
O=C(Nc1nc2ccccc2[nH]1)NC1CCCCC1	?	?	-11	-1%	11µM*
Cc1ccc(C)c(S(=O)(=O)Nc2ccccc2C(=O)Nc2cc(C)on2)c1	26µM*	-9%	-14	0%	-36%
COc1ccc(C[C@@H](NS(=O)(=O)c2ccc(C(=O)O)cc2)C(=O)O)cc1	.	-16%	-6	0%	-18%
CC(Cc1cccs1)NC(=S)Nc1ccc(F)cc1 (centres undefined)	8%	16µM*	10	0%	3.2µM*
COc1ccc(NC(=S)NN2C(C)CCCC2C)cc1 (centres undefined)	5%	7.1µM*	-3	0%	7.9µM*
N#CC(=C=[N-])c1nc2ccccc2nc1-[n+]1cccc(NC(=O)c2ccccc2)c1	9%	?	1	-1%	5µM*!
CC(C)C[C@H](NC(=O)[C@H](C)NC(=O)CNC(=O)[C@H](CCCCN)NC(=O)[C@H](CCCN=C(N)N)NC(=O)[C@H](C)NC(=O)[C@H](Cc1ccccc1)NC(=O)[C@@H](N)CCCN=C(N)N)C(=O)N[C@@H](CCCN=C(N)N)C(=O)N[C@@H](CCC(N)=O)C(=O)N[C@@H](CCCCN)C(=O)N[C@@H](CC(N)=O)C(=O)N[C@H](C(N)=O)C(C)C	.	-15%	.	.	6%
CN(c1ccc(F)cc1)S(=O)(=O)c1ccc(Cl)c(C(=O)Nc2ccncc2)c1	12µM*	.	4	0%	.
O=C(Cc1csc(Nc2nc(=S)[nH]c3ccccc23)n1)NCCCN1CCN(c2ccccc2F)CC1	13%	10µM*	1	0%	2µM*
CC(C)Oc1ccc(CNC(=S)N/N=C/c2cccnc2)cc1	-17%	13µM*	1	0%	4µM*
SMILES	ELG1 repair inh	VP16 counter	TSHR antag	B2AR arrestin	RORgamma inh
CC(C)N(C(=O)N1CCC(c2nc(-c3ccncc3)no2)CC1)C(C)C	16µM*	5%	-25	0%	29%
O=S(=O)(NC1C2CC3CC(C2)CC1C3)c1ccc(F)cc1 (centres undefined)	11%	.	-7	0%	.
O=C1[C@@H]2[C@H]3[C@H](O)[C@H](O)C/C(=N/OC[C@@H](O)COCc4ccco4)[C@@H]3CC[C@H]2C(=O)N1c1ccc(F)cc1F	.	-5%[10 µM]	.	.	-14%[10 µM]
COc1ccc(C(=O)Cc2ccccc2)cc1OC	?	5%	-4	3%	-2%
CCOc1cc(/C=N/NC(=O)c2nn(C)cc2Br)ccc1OCc1ccccc1	18µM*	-18%	-11	-2%	38%
CC(C)N(CCCNC(=O)C1CCN(C(=O)c2cc3sccc3n2C)CC1)Cc1ccccc1	?	-10%	8	0%	-11%
NS(=O)(=O)c1ccc(CCNC(=O)c2ccc[nH]c2=S)cc1	4%	11µM*	0	0%	?
O=C(NC(NC(=S)Nc1ccccc1Cl)C(Cl)(Cl)Cl)c1cccc(Cl)c1 (centres undefined)	?	13µM*	-35	0%	?
Cc1ccc(CN=Cc2[nH]c3ccc(Br)c(Cl)c3c2O)cc1	1%	?	18	3%	13µM*
O=S1(=O)C2CC3C=CC2(CN1Cc1cccc(F)c1)O3 (centres undefined)	.	11%	.	.	-18%
O=C(c1ccco1)N1CCC2(CC1)CCN(c1ccccc1)CC2	.	-3%	.	.	24%
Cc1cc(C)nc(N/N=C/c2cccc([N+](=O)[O-])c2)n1	13%	4%	3	-1%	4%
O=C(CSc1nc2ccccc2s1)NNC(=S)Nc1ccc(Cl)cc1	-2%	8.9µM*	-22	-1%	5µM*
Cc1c(C(=O)O)oc2ccc(S(=O)(=O)NCc3ccccc3)cc12	9.2µM*	-1%	1	1%	24%
COc1ccc(/C=N/NS(=O)(=O)c2ccc(F)cc2)cc1COc1cc(F)ccc1[N+](=O)[O-]	?	-29%	-36	0%	?
COc1ccccc1CCNC(=O)C(=O)NCC1OCCN1S(=O)(=O)c1ccc(F)cc1 (centres undefined)	-2%	2%	-2	0%	15%
COCCNC(=O)C1(C)C=CCN1C(C)=O (centres undefined)	.	28%	.	.	0%
Cc1ccc(NCc2n[nH]c(=S)n2-c2ccccc2)c(C)c1	5%	?	-6	0%	1.8µM*
CC(=O)Nc1ccc(NC(=O)c2nc(S(=O)(=O)Cc3cccc(C)c3)ncc2Cl)cc1	?	5µM*	-34	0%	6.3µM*
CCOC(=O)c1c(C)[nH]c(C(=O)CN2C(=O)NC(C)(C)C2=O)c1C	24%	.	-10	1%	.
